# In PubChem BioAssay:
# A number with no mark means an inactive call. The source made the active and inactive calls. Rule as the data show it, unless noted: active = inhibition above about 30%; inactive = the rest.
# Legend:
# [1] = biological target: Nuclear receptor coactivator 3 (Homo sapiens) (UniProt Q9Y6Q9); assay: NCOA3 GAL4-fusion reporter inhibition – cell-based, luminescence, quadruplicate, confirmation (AID 588792;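 active = mean inhibition over 43.08%, the solvent-only control mean plus 3 SD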;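 also: 0% = DMSO treated cells and 100% = gossypol at 36 µM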); details: HEK293 GAL4-SRC3 luciferase reporter, at 3.6 µM, stronger effect = higher value
# [2] = tested on: transactivating tegument protein VP16 (Human herpesvirus 1), Gal4-VP16 luciferase reporter; assay: repression of VP16-driven luciferase reporter – cell-based, luminescence, high throughput, counter-screen for SRC3 inhibitor project (AID 588794); details: mammalian cells, at 3.6 µM, stronger effect = higher value
# Nuclear receptor coactivator 3 (Homo sapiens), sequence (Q9Y6Q9 whole entry, looked up, the tested form may be a part): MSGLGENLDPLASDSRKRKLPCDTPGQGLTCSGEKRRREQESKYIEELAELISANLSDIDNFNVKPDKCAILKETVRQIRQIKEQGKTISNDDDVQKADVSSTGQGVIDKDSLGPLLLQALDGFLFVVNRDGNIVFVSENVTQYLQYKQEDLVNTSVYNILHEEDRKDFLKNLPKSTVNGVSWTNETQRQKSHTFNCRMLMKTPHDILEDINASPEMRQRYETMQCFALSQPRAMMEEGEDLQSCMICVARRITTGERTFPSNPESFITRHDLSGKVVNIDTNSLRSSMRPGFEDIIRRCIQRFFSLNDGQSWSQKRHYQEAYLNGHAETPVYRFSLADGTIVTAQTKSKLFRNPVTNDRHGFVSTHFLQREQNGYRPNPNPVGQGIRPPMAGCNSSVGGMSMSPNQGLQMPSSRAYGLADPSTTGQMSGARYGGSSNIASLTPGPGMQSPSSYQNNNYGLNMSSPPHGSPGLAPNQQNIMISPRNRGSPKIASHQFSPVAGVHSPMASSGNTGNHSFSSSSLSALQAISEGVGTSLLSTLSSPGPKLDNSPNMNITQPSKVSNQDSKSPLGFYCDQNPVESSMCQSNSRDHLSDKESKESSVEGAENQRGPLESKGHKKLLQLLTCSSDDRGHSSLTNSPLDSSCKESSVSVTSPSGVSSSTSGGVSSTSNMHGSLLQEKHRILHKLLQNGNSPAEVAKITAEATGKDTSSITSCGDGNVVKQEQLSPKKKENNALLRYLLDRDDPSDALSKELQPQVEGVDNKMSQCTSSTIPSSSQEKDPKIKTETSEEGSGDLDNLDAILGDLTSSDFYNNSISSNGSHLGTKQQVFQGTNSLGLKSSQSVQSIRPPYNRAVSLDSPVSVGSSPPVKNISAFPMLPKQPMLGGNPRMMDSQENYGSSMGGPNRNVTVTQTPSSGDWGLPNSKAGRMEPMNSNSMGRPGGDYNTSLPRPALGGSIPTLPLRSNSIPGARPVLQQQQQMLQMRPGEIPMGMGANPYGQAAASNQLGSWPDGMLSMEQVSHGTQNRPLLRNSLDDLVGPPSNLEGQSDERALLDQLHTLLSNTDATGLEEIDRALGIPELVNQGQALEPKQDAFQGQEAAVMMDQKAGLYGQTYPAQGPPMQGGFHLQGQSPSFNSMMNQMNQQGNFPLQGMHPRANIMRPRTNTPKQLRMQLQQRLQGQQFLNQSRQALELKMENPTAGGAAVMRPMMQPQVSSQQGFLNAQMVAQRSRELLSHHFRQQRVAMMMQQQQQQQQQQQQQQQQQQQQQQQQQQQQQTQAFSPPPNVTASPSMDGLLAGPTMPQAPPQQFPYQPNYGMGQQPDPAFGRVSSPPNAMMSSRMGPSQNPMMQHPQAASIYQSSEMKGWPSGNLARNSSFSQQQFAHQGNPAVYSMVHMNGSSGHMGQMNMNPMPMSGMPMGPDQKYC
Structure (SMILES),inhibition [1],inhibition [2]
O=C(NCCc1cn2ccccc2n1)c1cc(COc2ccc3ncccc3c2)on1,-5.01%,18.4%
COc1cc(/C=C2/SC(=S)N(c3ccccc3)C2=O)ccc1Oc1nc(N2CCOCC2)nc(N2CCOCC2)n1,4.82%,-7.44%
O=C(NCCc1ccccn1)C(F)(F)C(F)(F)C(F)(F)C(F)(F)C(F)(F)C(F)(F)C(F)(F)C(F)F,9.78%,-4.16%
COc1ccccc1N1CCN(C(=O)C2CCCN(S(=O)(=O)c3ccc4c(c3)CCCN4C(C)=O)C2)CC1 (centres undefined),-12.2%,8.25%
Cc1ncoc1C(=O)NC1CCCc2c1cnn2-c1ccc(C(C)(C)C)cc1 (centres undefined),-0.26%,41.8% (active)
O=C(N/N=C\c1c(O)ccc2ccccc12)c1ccc(Cn2cccn2)o1,49.1% (active),39.5% (active)
COC(=O)Cc1[nH]n(-c2nc3ccccc3s2)c(=O)c1C(C)=Nc1ccc(C)cc1,90.5% (active),87.1% (active)
Cc1ccc(OCC(O)CN2CCN(CC(O)COC(C)C)CC2)c(C(C)(C)C)c1 (centres undefined),8.73%,13.2%
CCc1c(C)nc2ncnn2c1NCCc1ccc(Cl)cc1,23.3%,25.9%
COc1cccc(C(=O)Oc2c(Br)cc(Br)cc2/C=N/NC(=O)c2cc(C)[nH]n2)c1,18.3%,18.3%
COc1ccc(-n2c(-c3ccc(Br)cc3)c[n+]3c2SC(C)C3)cc1 (centres undefined),12.5%,23.3%
COc1ccc(/C=C(\C#N)C(=O)OCC(=O)N(C)C2CCS(=O)(=O)C2)cc1 (centres undefined),-1.8%,-11%
CN1C/C(=C/c2cccnc2)C(=O)/C(=C/c2cccnc2)C1,23.5%,54.1% (active)
CC(C)(C)c1cc(C(=O)N/N=C/c2ccccc2O)n(-c2ccccc2)n1,35.7%,40.6% (active)
Cc1cccc(Oc2sc(C(=O)c3ccccc3)c(N)c2C#N)c1,34.8%,5.81%
CC(C)[C@@H]1CC[C@@H](C)C[C@H]1OC(=O)C[n+]1cc(-c2ccc(Cl)cc2)n2c1CCCCC2,10.3%,20.6%
Cc1cccc(NC(=S)N(CCCN2CCOCC2)Cc2cn(C)c3ccccc23)c1,-2.78%,-2.77%
C=CCc1cccc(/C=N/NC(=O)CCC(=O)Nc2ccc(F)cc2)c1O,26.2%,21.1%
Cc1ccc(Cl)cc1N1CCN(C(c2ccc(C#N)cc2)c2nnnn2C2CCCC2)CC1 (centres undefined),1.29%,22.5%

Structure (SMILES),inhibition [1],inhibition [2]
O=C(Oc1ccc(F)cc1C(=O)/C=C/c1cccs1)c1cccc([N+](=O)[O-])c1,-13.7%,-23.3%
CCCCC(=O)NC(=S)Nc1cccc(Cl)c1N1CCCCC1,1.21%,-6.23%
CCCC(=O)NC(c1ccc(OC)cc1)c1ccc2cccnc2c1O (centres undefined),57.7% (active),63.7% (active)
CCN(CC)c1ccc(/C=N/NC(=O)c2ccc3nc[nH]c3c2)c(O)c1,51.3% (active),50.6% (active)
CC(C)C[C@H]1CNC(=S)N1C[C@H]1CCCN1C[C@H](Cc1ccc(O)cc1)N1C[C@H](CC(C)C)N(CC2CCCCCC2)C1=S,21.1%,16.3%
COc1cccc(CNC(=O)c2cc3c(c(-c4cccc(-c5cccc(C#N)c5)c4)n2)[C@H](CCO)N(S(=O)C(C)(C)C)C3)c1 (some centres undefined),-23%,0.36%
CCN(CC)CCOc1c(Br)ccc2c1sc1nc3n(c(=O)c12)CCC3,-18.1%,2.47%
NC(=S)NNc1ccc(Cl)c(Cl)c1,12.7%,-0.23%
O=C1c2cccc(NCCNCCO)c2C(=O)c2cccc(NCCNCCO)c21,-30.9%,37.6% (active)
O=S(=O)(NC1=NCCC1)c1cccc(NS(=O)(=O)c2ccc(OC(F)(F)F)cc2)c1,-6.28%,-8.52%
Cc1cc(Br)cc(/C=N/NC(=O)c2ccc3c(c2)OCO3)c1O,18.9%,26.3%
C/C(=N\NC(=O)COc1ccccc1-c1ccccc1)c1ccc(O)cc1O,8.45%,10.5%
COc1ccc(C(=O)NN(C)c2nc(C(F)(F)F)nc3ccccc23)cc1,51.1% (active),35.3% (active)
CN(C)c1ccc(C=c2c3cc([N+](=O)[O-])ccc3n3c2cc(-c2ccccc2)[n+]3C)cc1,38.4%,56.7% (active)
COC(=O)/C(C#N)=C\c1c(OC)[nH]c2ccccc12,18.6%,12.4%
COc1ccc(C(Cl)=C(C=O)c2ccc(OC)c(OC)c2)cc1OC,22.3%,-10.7%
CC1CCc2sc3ncnc(N4CCOCC4)c3c2C1 (centres undefined),32.5%,29.8% (active)
O=C(C[n+]1ccccc1)NNc1ccccc1,33.2%,47.4% (active)
